# Assay results reported in PubChem BioAssay.
# The source made the active and inactive calls.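 The calls were made as follows, unless noted: active = compound that reduces growth-factor-driven endothelial tube area in a mixed cell culture, no cutoff stated; inactive = the rest.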
# Experiments:
# [1] = stimulators of nuclear beta-catenin in C2C12, primary screen, imaging, WNT3A-conditioned medium, mouse C2C12, NPC library (AID 1117326; in the data active = nuclear beta-catenin stimulation mostly above about 4.2%, no sharp cut-off; inactive = mostly below about 10%; also: reference of the scale not given here); conditions: stronger effect = higher value
# [2] = stimulators of insulin release from INS-1E, primary screen, cell-based, 5 mM glucose, NPC library (AID 1117329;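 active = compound raises insulin release from rat beta cells at 5 mM glucose, no numeric limit stated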; also: reference of the scale not given here); conditions: rat INS-1E insulin secretion, at 10 µM, stronger effect = higher value
# [3] = growth inhibition of GSK3B-pretreated HCT116 cells – cell-based, CellTiter-Glo, 0.2 to 20 µM (AID 1117336;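 active = compounds lowering colon cancer cell viability after pretreatment blocking the GSK3B kinase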); conditions: HCT116 viability after GSK3B inhibitor, at 20 µM, stronger effect = higher value
# [4] = inhibition of endothelial tube formation, primary screen, imaging, VEGF stimulated, CD31 staining, tube area, NPC library (AID 1117340); conditions: VEGF-stimulated ADSC/ECFC co-culture, at 10 µM, stronger effect = higher value
# [5] = glucagon-like peptide 1 release enhancers, primary assay, NCI-H716 cell line, NPC library (AID 1117341;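 active = compound raises GLP1 secretion from the human gut endocrine cells, with no numeric limit stated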; also: reference of the scale not given here); conditions: NCI-H716 cells, at 10 µM, stronger effect = higher value
# [6] = HCT116 colon cancer cell growth inhibition, primary screen, CellTiter-Glo luminescence, NPC library (AID 1117342;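 active = compounds that lower survival of HCT116 colon cancer cells in the luminescence readout, no numeric limit stated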); conditions: at 20 µM (top of the series)
# [7] = CellTiter-Glo luminescent readout of SW480 viability loss, NPC library primary (AID 1117343;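 active = compounds that lower viability of the colon cancer cells in the luminescence readout, with no numeric limit stated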); conditions: CellTiter-Glo luminescence; at 20 µM (top of the series)
# [8] = decreased DLD-1 cellular survival, CellTiter-Glo luminescent readout, NPC compound collection, primary HTS (AID 1117346;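 active = compounds that lower survival of DLD-1 colon cancer cells in the luminescence readout, no cutoff given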); conditions: DLD-1 viability, CellTiter-Glo luminescence; at 20 µM (top of the series)
Structure (SMILES),nuclear beta-catenin stimulation ([1]; at 10 µM),"nuclear beta-catenin stimulation ([1]; stimulation, at 2 µM)",insulin secretion stimulation [2],viability decrease [3],tube area decrease [4],GLP1 secretion stimulation [5],inhibition of viability [6],viability decrease (inhibition) [7],viability decrease (inhibition) [8]
COc1ccc(C(=O)N2CCN(CC(=O)N3CCOCC3)CC2)cc1,0.8% (inactive),5.2%,3.1% (inactive),6.4% (inactive),2.1% (inactive),0.6% (inactive),4.3% (inactive),-11.3% (inactive),3.3% (inactive)
Cc1cccc(OCC(O)CNC(C)(C)C)c1C (stereo not drawn),-0.4% (inactive),0.2%,1% (inactive),-0.4% (inactive),18.2% (inactive),-1% (inactive),23.8% (inactive),24.5% (inactive),8.8% (inactive)
Cc1cc(N)c2cc(NC(=O)Nc3ccc4nc(C)cc(N)c4c3)ccc2n1,2.4% (inactive),-2.2%,8.1% (inactive),54.4% (active),-0.3% (inactive),32.3% (active),64% (active),144% (active),94.2% (active)
O=C(OCC(O)CO)c1ccccc1Nc1ccnc2c(C(F)(F)F)cccc12 (stereo not drawn),1% (inactive),0.5%,-0.3% (inactive),-37% (inactive),-5.3% (inactive),4.1% (inactive),12% (inactive),30.4% (inactive),-17.2% (inactive)
CCN(CC)CC(=O)OCC(=O)[C@@]1(O)CC[C@H]2[C@@H]3CCC4=CC(=O)CC[C@]4(C)[C@H]3[C@@H](O)C[C@@]21C,-0.5% (inactive),-0.8%,-0.5% (inactive),-24.6% (inactive),0.8% (inactive),1.1% (inactive),-15.9% (inactive),37.2% (inactive),-9.9% (inactive)
CC(C)=CCNc1ncnc2c1ncn2[C@@H]1O[C@H](CO)[C@@H](O)[C@H]1O,4.6% (inactive),1.9%,1.8% (inactive),109% (active),106% (active),0.8% (inactive),111% (active),110% (active),101% (active)
NC(N)=NN=C(/C=C/c1ccc([N+](=O)[O-])o1)/C=C/c1ccc([N+](=O)[O-])o1,-3% (active),56.2%,6% (inactive),99.3% (active),38.8% (active),-3% (inactive),99.5% (active),102% (active),96% (active)
CCOC(=O)N1CCC(n2c(=O)[nH]c3cc(Cl)ccc32)CC1,-2.8% (inactive),-0.2%,-5.2% (inactive),15.6% (inactive),14.4% (inactive),-8.8% (inactive),49.4% (inactive),19.8% (inactive),0.5% (inactive)
CCCCCCCCCCCC[N+](C)(C)Cc1ccccc1,7.4% (inactive),-1.2%,1.9% (inactive),99.3% (active),108% (active),-2.1% (inactive),99.6% (active),78.1% (active),101% (active)
O=C(Nc1ccc(Br)cc1)c1cc(Br)c(Br)s1,24.1% (inactive),-0.1%,3.5% (inactive),99.8% (active),108% (active),-2% (inactive),99.7% (active),102% (active),102% (active)
CCC(C(=O)NC(=O)NC(C)=O)c1ccccc1 (stereo not drawn),0.9% (inactive),0.2%,0.6% (inactive),78.3% (active),7.5% (inactive),-4.7% (inactive),46.2% (inactive),70.3% (active),6.1% (inactive)
COC(=O)CCC[N+](C)(C)C,-0.8% (inactive),0.6%,-6.3% (inactive),-4.8% (inactive),6.6% (inactive),-14% (inactive),4.6% (inactive),2.9% (active),-12.1% (inactive)
CCCOc1ccc2c(c1)CC[C@@H]1[C@@H]2CC[C@]2(C)C(OC)CC[C@@H]12 (stereo partly drawn),0.5% (inactive),0%,-0.1% (inactive),69.6% (active),-3.1% (inactive),-0.8% (inactive),56% (active),103% (active),40.8% (inactive)
COC1=C(OC)C(=O)C(CC=C(C)CCC=C(C)CCC=C(C)CCC=C(C)CCC=C(C)CCC=C(C)CCC=C(C)CCC=C(C)CCC=C(C)CCC=C(C)C)=C(C)C1=O,0.8% (inactive),1.2%,3.9% (inactive),13.5% (inactive),-5.2% (inactive),1.9% (inactive),4.6% (inactive),-7.3% (inactive),1.9% (inactive)
C[C@H](CCC(=O)O)[C@H]1CC[C@H]2[C@H]3[C@@H](CC[C@]12C)[C@@]1(C)CC[C@@H](O)C[C@H]1C[C@@H]3O,-1.6% (inactive),0.2%,1% (inactive),-8.5% (inactive),-26.9% (inactive),-1.3% (inactive),7.3% (inactive),6.1% (inactive),-6.8% (inactive)
COC(=O)/C=C(/C)N,0.7% (inactive),2.2%,-0.8% (inactive),17.3% (inactive),-6% (inactive),2.3% (inactive),-17.5% (inactive),2.9% (inactive),-8.3% (inactive)

Structure (SMILES),nuclear beta-catenin stimulation ([1]; at 10 µM),"nuclear beta-catenin stimulation ([1]; stimulation, at 2 µM)",insulin secretion stimulation [2],viability decrease [3],tube area decrease [4],GLP1 secretion stimulation [5],inhibition of viability [6],viability decrease (inhibition) [7],viability decrease (inhibition) [8]
O=C(O)CCC(=O)O,0% (inactive),0.2%,-1% (inactive),-5.25% (inactive),-24.1% (inactive),1.6% (inactive),-15.8% (inactive),10% (inactive),-6.5% (inactive)
Nc1ncnc(Nc2ccccc2)n1,0.5% (inactive),0.6%,-1.2% (inactive),3.65% (inactive),-16% (inactive),-0.9% (inactive),2.7% (inactive),51.8% (active),19.1% (inactive)
O=C(CCN1CCN(CCO)CC1)N1c2ccccc2Sc2ccc(C(F)(F)F)cc21,2.5% (inactive),1.4%,8.2% (inactive),50.2% (active),25.8% (inactive),2.4% (inactive),49.2% (inactive),96.4% (active),58.8% (active)
O=C(O)c1cn(C2CC2)c2cc(Cl)c(F)cc2c1=O,0% (inactive),-1.8%,2.05% (inactive),55.5% (active),-14.6% (inactive),-3.9% (inactive),42.5% (inactive),-3.8% (inactive),-3.8% (inactive)
N[C@@H](CSCCCO)C(=O)O,-1.1% (inactive),1.4%,-0.6% (inactive),-4.55% (inactive),1.7% (inactive),-0.3% (inactive),-17.6% (inactive),17.3% (inactive),-1.1% (inactive)
O=C1Nc2cc(Cl)ccc2Oc2ccccc21,0% (inactive),-0.5%,-0.2% (inactive),55.1% (active),17.8% (inactive),-0.4% (inactive),10.7% (inactive),-6.3% (inactive),-57.3% (inactive)
COc1ccc2c(c1)c(CC(=O)OC/C=C(\C)CC/C=C(\C)CCC=C(C)C)c(C)n2C(=O)c1ccc(Cl)cc1,2.2% (inactive),3%,2.1% (inactive),-16.7% (inactive),5.1% (inactive),-2.8% (inactive),4.5% (inactive),8.2% (inactive),-1.2% (inactive)
Cc1cccc(C)c1NC(=O)c1cc(S(N)(=O)=O)c(Cl)cc1O,-1.8% (inactive),0.7%,-1.9% (inactive),-8.6% (inactive),-2.4% (inactive),-2.3% (inactive),-3.4% (inactive),3.4% (inactive),-5.4% (inactive)
Cc1ccc(-c2ccccc2C#N)cc1,1.4% (inactive),6.2%,0.25% (inactive),3.2% (inactive),-5.1% (inactive),2.4% (inactive),-1.3% (inactive),-24.5% (inactive),-11% (inactive)
O=C(O)c1ccc(OCCCOc2ccc(C(=O)O)cc2)cc1,1.9% (inactive),0.7%,3.2% (inactive),-0.8% (inactive),-2.8% (inactive),-1.8% (inactive),-0.8% (inactive),5.3% (inactive),-6.3% (inactive)
CCCCCCCCCCCC(=O)OCC(O)CO (stereo not drawn),-1.2% (inactive),2.9%,-1.1% (inactive),-3.8% (inactive),14.2% (inactive),-3.3% (inactive),-2.2% (inactive),44.7% (inactive),44.9% (inactive)
OC[C@H]1O[C@@H](n2cnc3c(=S)nc[nH]c32)[C@H](O)[C@@H]1O,-2.5% (inactive),-0.2%,0.7% (inactive),95.3% (active),95.4% (active),-1.6% (inactive),84.2% (active),78.1% (active),73.5% (active)
Cc1ccc(S(=O)(=O)NC(=O)NC2CCCC2)cc1,0.2% (inactive),0.6%,15.2% (inactive),-1.25% (inactive),-10.7% (inactive),-0.4% (inactive),-18.5% (inactive),44.9% (inactive),9.95% (inactive)
CCCOC(=O)c1cc(O)c(O)c(O)c1,4.2% (inactive),1.9%,-1.6% (inactive),43.1% (inactive),71.3% (active),-2.1% (inactive),35.1% (inactive),78.3% (active),58.4% (active)
C[C@@H]1CCC[C@H](C)N1CCCC(O)(c1ccccc1)c1ccccn1 (stereo partly drawn),1% (inactive),0%,2.6% (inactive),-50.8% (inactive),12.8% (inactive),1.3% (inactive),-3.7% (inactive),14.7% (inactive),-14.8% (inactive)
Nc1c(I)cc(I)c(C(=O)N(CCC(=O)O)c2ccccc2)c1I,1.2% (inactive),-0.2%,1.9% (inactive),-9.8% (inactive),-5.2% (inactive),-5.3% (inactive),-9.4% (inactive),7.8% (active),-9.8% (inactive)
